This note sets out measurements from PubChem BioAssay (EPA / NIEHS).

Several values for one entry are separate records, joined by “and”; a condition that tells them apart may be missing. Equal entries are not always repeated. Records with an inconclusive call do not appear. Activity calls are given as the source filed them. Rule for the calls: active = hit-call score of the fitted dose curve at least 0.9, where 1 is the maximum; inconclusive = response in the unintended direction; inactive = score below 0.9.

The assay has as its target Cytochrome P450 2C19 (Homo sapiens) (UniProt P33261). The experiment in a line: NVS_ADME_hCYP2C19: NovaScreen (NVS) CYP450-related Enzyme Activity (ADME) Assay for human CYP2C19 (AID 2283113).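 For AC50: potency for inhibition seen as loss of fluorescent signal.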 As for the experimental part:
NVS_ADME_hCYP2C19 is a biochemical, single-readout assay that uses extracted gene-proteins from insect cells in a cell-free assay. Measurements were taken 1 hour after chemical dosing in a 96-well plate.NVS_ADME_hCYP2C19 is one of one assay component(s) measured or calculated from the NVS_ADME_hCYP2C19 assay. It is designed to make measurements of enzyme activity, a form of enzyme reporter, as detected with fluorescence intensity signals by Fluorescence technology.Data from the assay component NVS_ADME_hCYP2C19 was analyzed into 1 assay endpoint. This assay endpoint, NVS_ADME_hCYP2C19, was analyzed in the positive analysis fitting direction relative to Acetonitrile as the negative control and baseline of activity. Using a type of enzyme reporter, loss-of-signal activity can be used to understand changes in the enzymatic activity as they relate to the gene CYP2C19. Furthermore, this assay endpoint can be referred to as a primary readout, because this assay has produced multiple assay endpoints where this one serves a enzymatic activity function. To generalize the intended target to other relatable targets, this assay endpoint is annotated to the cyp intended target family, where the subfamily is xenobiotic metabolism.
Binding assays used specific radioligands (tritiated, iodinated) with non-radioactive competitive displacement ligands in agonist or antagonist protocols (as indicated) and various reference compounds and inhibitors to titrate specific binding to receptors and transporters. Most enzyme assays (CYPs, kinases, phosphatases, proteases, HDACs) used recombinant protein and specific substrates (fluorescence mostly, some colorimetric and radioactive) and inhibitors, followed by a biochemical separation of substrate and product. All assays for the biochemical HTS were initially run in duplicate at a single concentration (10 uM for CYP450 assays and 25 uM for all others). […] Each assay was run with positive and negative controls, and concurrent controls on every plate. The follow-up (secondary) screen tested active chemical-pairs in concentration series, as well as a few additional assays not tested in the primary screen, some selected negative inactives, and several cases re-run in the concentration series for confirmatory purposes.
Broadly, the AC50 is the concentration giving half of the maximal activity seen. Regarding `Cc1c2ccccc2c(C)c2c1ccc1ccccc12`, the AC50 is 7.17 µM (active).

Consider `CO[C@H]1/C=C/O[C@@]2(C)Oc3c(C)c(O)c4c(O)c(c(/C=N/N5CCN(C)CC5)c(O)c4c3C2=O)NC(=O)/C(C)=C\C=C\[C@H](C)[C@H](O)[C@@H](C)[C@@H](O)[C@@H](C)[C@H](OC(C)=O)[C@@H]1C`, for which the AC50 is 10.7 µM (active).

As to `CN(C)c1ccc(C(=C2C=CC(=[N+](C)C)C=C2)c2ccc(N(C)C)cc2)cc1`, the AC50 is 3.32 µM (active).

As to `CC(C)(C)c1cc(/C=C2\SC(N)=NC2=O)cc(C(C)(C)C)c1O`, the AC50 was 1.16 µM (active).

For `CCCCOC(=O)CC(CC(=O)OCCCC)(OC(C)=O)C(=O)OCCCC`, the AC50 is 3.7 µM (active) and 9.42 µM (active).

Consider `CN(C)C(=O)C1(N2CCCCC2)CCN(CC[C@@]2(c3ccc(Cl)c(Cl)c3)CN(C(=O)c3ccccc3)CCO2)CC1`, for which the AC50 was 0.393 µM (active).

Regarding `CC1(C)NC(=O)N(c2ccc([N+](=O)[O-])c(C(F)(F)F)c2)C1=O`, the AC50 was 2.81 µM (active).

With `NCc1cccc(C2CCN(C(=O)c3ccc(C#Cc4ccccc4F)o3)CC2)c1`, the AC50 is 0.23 µM (active).

For `Clc1ccccc1C(c1ccccc1)(c1ccccc1)n1ccnc1`, the AC50 is 1.1 µM (active).

For `COc1cc(C(=O)NC2CCN(C)CC2)ccc1Nc1ncc2c(n1)N(C1CCCC1)CC(F)(F)C(=O)N2C`, the AC50 is 7.11 µM (active).

For `Cc1cccc2ccccc12`, the compound was called inactive.

Consider `CC(C)(O)c1ccc(CNC(=O)c2cccnc2Oc2ccc3nonc3c2)cc1`, for which the AC50 is 10.9 µM (active).

Take `O=C1CCC(C2CCCCC2)CC1`: the compound was called inactive.

Consider `CCN(CC)C(=O)c1cc(S(=O)(=O)Cc2ccccc2)c(N2CCC(c3ccccc3)CC2)cc1N(CC)CCN(C)C`, for which the half-maximal activity concentration (AC50) was 3.48 µM (active).

Take `CCCOC(=O)c1cc(O)c(O)c(O)c1`: the outcome was inactive.

As to `O=C1c2ccccc2C(=O)N1CCc1noc(-c2ccc(CN3CCCCCC3)s2)n1`, the AC50 is 1.13 µM (active).

Regarding `O=C(Nc1ccc(Cl)cc1)Nc1ccc(Cl)c(Cl)c1`, the AC50 was 10 µM (active).

On to `CCCCCCCCOC(=O)c1cc(O)c(O)c(O)c1`, for which the AC50 is 5.4 µM (active).

Turning to `CCN(Cc1cccnc1)C(=O)c1cccc(Cl)c1[C@]1(C)C(=O)N(Cc2ccc(OC)cc2OC)c2ccc(Cl)cc21`, the concentration at half-maximal activity (AC50) is 1.01 µM (active).

Regarding `OC12N=C(c3ccccc3)SC1Cc1cc(Cl)ccc12` (stereo unspecified), the AC50 was 0.245 µM (active).

Regarding `C[C@]12CC[C@@H]3c4ccc(O)cc4CC[C@H]3[C@@H]1CC[C@H]2O`, the AC50 is 0.649 µM (active).

For the compound `COc1ccc2cc(S(=O)(=O)N[C@H](CC(=O)N[C@H](Cc3ccc(CN4[C@H](C)CCC[C@@H]4C)cc3)C(=O)N(C)C(C)C)c3ccc4c(c3)OCO4)ccc2c1`, the AC50 is 5.3 µM (active).

`CCOC(=O)O[C@H](C)OC(=O)c1ccc2c(c1)cc(C(=O)NC1CCN(C(C)C)CC1)n2Cc1cc(-c2ccc(Cl)s2)on1`: the AC50 was 5.54 µM (active).

For `O=C(O)Cc1cc(I)c(Oc2ccc(O)c(I)c2)c(I)c1`, the outcome was inactive.

For the compound `c1ccc(C[n+]2cccc3ccccc32)cc1`, the AC50 is 4.78 µM (active).

In the case of `CCCCOC(=O)c1ccc(O)cc1`, the AC50 is 7.75 µM (active).
